# Test results as given in the supplement of paper PMC3334620.
# Whole data set: some 33,000 sequences, median “E-score (-0.5 to 0.5)” near -0.016, cut for the highest 2% near 0.3. Only a selection was taken, and the highest values are over-represented in it overall.
# Molecular target: T1, Yer184c (UniProt P39961)
# T1 sequence: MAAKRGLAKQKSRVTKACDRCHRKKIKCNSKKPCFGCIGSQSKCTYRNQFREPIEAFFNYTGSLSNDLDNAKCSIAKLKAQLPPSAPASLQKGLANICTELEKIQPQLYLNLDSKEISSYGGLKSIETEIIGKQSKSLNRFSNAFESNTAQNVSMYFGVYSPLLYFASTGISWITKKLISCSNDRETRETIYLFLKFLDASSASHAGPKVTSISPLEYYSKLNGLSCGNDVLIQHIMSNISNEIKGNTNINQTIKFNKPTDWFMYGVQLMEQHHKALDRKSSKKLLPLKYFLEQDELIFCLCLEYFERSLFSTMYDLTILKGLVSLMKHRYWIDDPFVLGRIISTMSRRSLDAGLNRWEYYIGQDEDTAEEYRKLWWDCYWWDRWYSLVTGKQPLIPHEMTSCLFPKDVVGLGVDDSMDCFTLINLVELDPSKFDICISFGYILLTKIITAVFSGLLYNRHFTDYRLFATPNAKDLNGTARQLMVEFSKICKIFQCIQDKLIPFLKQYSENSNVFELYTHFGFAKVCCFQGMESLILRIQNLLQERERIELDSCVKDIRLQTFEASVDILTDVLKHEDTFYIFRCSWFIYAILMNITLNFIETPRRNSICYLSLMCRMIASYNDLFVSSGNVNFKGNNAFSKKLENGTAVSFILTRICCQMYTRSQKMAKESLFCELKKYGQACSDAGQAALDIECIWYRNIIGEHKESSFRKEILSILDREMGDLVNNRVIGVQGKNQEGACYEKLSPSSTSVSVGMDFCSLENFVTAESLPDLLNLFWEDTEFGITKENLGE
# Experiment: PBM E-score (8-mer binding enrichment) (E-score (-0.5 to 0.5)); higher = stronger / more preferred TF binding
# Settings: protein concentration: 100 nM; construct: GST-full length
# How it was run: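 Full-length yeast transcription factors or their DNA-binding domains, GST-tagged and expressed with PURExpress, were applied at about 100-200 nM to universal all-10-mer Agilent arrays. These arrays had been made double-stranded by primer extension on fresh or once-stripped slides. Detection used fluorescent anti-GST, normalisation used masliner, and E-scores for ungapped eight-base words pooled with reverse complements came from the Universal PBM Analysis Suite.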
row,Sequence,PBM E-score
1,GAATCTGC,0.12
2,TCTCCCAA,0.0611
3,GACTAGTA,-0.12
4,CGGCGGTA,0.348
5,CCGTCAAA,0.0576
6,GCCGAAGC,0.246
7,AGTTAGTG,0.00554
8,AAATATGC,0.0299
9,CCCCTGAC,-0.0911
10,CCCGGACC,0.149
11,CTCGCCGA,0.193
12,AACGTAAG,-0.122
13,AAATGCCG,0.353
14,ACCCGAGT,0.0508
15,AGGCGGAA,0.195
16,AGCCGTAT,0.214
17,ACTATGCA,-0.111
18,ATATAAAC,0.17
19,TTACGGAA,0.355
20,ATTCGATC,0.111
21,CCCCGCGA,-0.0621
22,AATGCCCG,-0.121
23,GCTCTTCC,0.0925
24,GTTTAAAC,0.32
25,ATAGCTGC,0.0565

row,Sequence,PBM E-score
1,AACGGATT,0.343
2,CGGACGAC,0.23
3,AAAGGGAG,-0.313
4,ACGGCCCA,-0.0167
5,ATCGGCAA,0.246
6,ACGTTGCT,-0.0994
7,TACTAGTA,0.338
8,AATTGCGC,0.16
9,AATCCTCA,-0.0565
10,ATTCCCAC,-0.171
11,GATTGAGC,0.109
12,CGGGGAAG,0.0845
13,AAATCCGC,-0.00733
14,CGGCGAAG,0.205
15,AGCTAGCC,-0.0869
16,ATCAACTA,0.178
17,CGATCTGC,0.0352
18,ACGCCGAT,0.151
19,ACGGAAAC,0.306
20,TCCGGCCA,0.218
21,CCTCCGCA,-0.247
22,AAATATGT,0.304
23,AGCCGAAT,0.392
24,AACTCCGT,0.222
25,ACGGACCA,0.327

row,Sequence,PBM E-score
1,TGGTTGAA,-0.0916
2,GCATCCCC,-0.168
3,ACTTTTTG,0.154
4,CAAAAGGG,-0.101
5,AGCCGAAA,0.364
6,CCGCGCGA,0.183
7,GATCGCAC,-0.0597
8,CCGGACAA,0.29
9,ACGTTCCG,0.0307
10,AATCGGAG,0.216
11,ATTCGGTC,0.244
12,GCCGGAGA,0.29
13,ATTTTCCG,0.4
14,AGCGGTGA,-0.0103
15,ATAGAGAA,0.103
16,CGGGGATA,0.0634
17,CGGACCGA,0.402
18,CCGCGGGC,0.25
19,AAAAATGC,0.143
20,GAACACCC,-0.0175
21,GCCGAGCA,0.186
22,GACGCTTA,-0.148
23,TCCTGCAA,-0.0596
24,CGGAACAC,0.356
25,CCTCGGTA,-0.0209

row,Sequence,PBM E-score
1,ATTCCGAG,0.353
2,CCGGATGC,0.331
3,AGAAAACC,0.0683
4,CCGGATGA,0.335
5,AGAAAACT,0.0223
6,CAGCTACC,-0.113
7,ATCATTAA,0.307
8,GATTTCGC,0.312
9,CGCGGGAA,0.311
10,TGACCGAA,0.228
11,AGAGACCG,-0.00169
12,ATTCCCCG,0.117
13,AAGTATTC,0.0574
14,AGCCCGTA,-0.276
15,CTATATTC,-0.0128
16,ACCCAAGG,-0.162
17,GCCGTAAA,0.339
18,GCTGCGAA,0.0893
19,GGGAACCA,-0.222
20,CGCTATGA,-0.0231
21,CAGCCGGC,0.391
22,AACGCGGA,0.178
23,GTTTAATA,0.155
24,CGTATAAA,0.311
25,GACAGAGC,-0.128

row,Sequence,PBM E-score
1,ACCGGATA,0.187
2,ACGAACAA,0.275
3,CCGAATGA,0.321
4,CGGAGCGA,0.332
5,AGCCGTAG,0.155
6,CGAAACCG,0.253
7,GGACGCCC,-0.106
8,CTCAAAGC,0.114
9,CGGAAAAC,0.349
10,AATACCGA,0.165
11,ACATCCGT,0.167
12,CGATTTCC,0.214
13,AGGAACGA,-0.141
14,TCGCCGCA,0.0686
15,TCCTGCGA,0.00447
16,ATAGCCGG,0.388
17,ACAAGCGA,-0.015
18,GCGCCAAA,-0.00708
19,CGGAGTAA,0.313
20,AAATGCCC,-0.175
21,GATCTTTA,0.106
22,GGGTCTAC,-0.06
23,GCATCGGC,0.176
24,ATAAAACC,-0.0255
25,ACCACACG,-0.164

row,Sequence,PBM E-score
1,CCGGACAG,0.324
2,ACTGGGTC,-0.271
3,ATTTGATG,0.115
4,ATCGGACA,0.303
5,CTGCCGCA,-0.117
6,ATATTTAC,0.202
7,CCCATTCC,-0.258
8,CACGGATA,0.332
9,ACGGTTGC,-0.129
10,AAAGTGCA,-0.0658
11,GGTGCAGA,-0.206
12,AGCCGGGC,0.172
13,ATCTCCGC,0.14
14,CTTGGTCC,0.0693
15,GGTCCGTA,0.178
16,AGTCTCAG,-0.104
17,GATGCCGA,0.319
18,ATGAAGGC,-0.0969
19,GCCAGATA,-0.0238
20,GGTGCCGA,0.266
21,AGTTACCA,0.0704
22,AAAGCTTT,0.237
23,CCCGAGAA,0.234
24,CGCTGCAA,0.0112
25,CGAACACG,0.172

row,Sequence,PBM E-score
1,GTACCGGA,0.285
2,AGCCGATA,0.142
3,AGACCAAC,-0.108
4,CTCACAAG,-0.177
5,AGGACAAC,0.0373
6,CCGCCGAC,0.109
7,CAATCCGG,0.316
8,CACCTTGA,-0.151
9,TCCCCGGA,0.224
10,CCTCGGAA,0.28
11,CTCACCCA,-0.0925
12,GGTACTAA,-0.00623
13,AGCCGGGG,0.0566
14,AGTTTCCC,-0.0163
15,AAATAAAG,0.045
16,GCGCCGCC,0.122
17,CCGGGCCA,0.14
18,AACCTATT,-0.139
19,AAGACCAA,0.052
20,AGTATAAA,0.365
21,CCCGGTAA,0.221
22,ATTCGGAA,0.353
23,GTGAATCA,-0.0703
24,GCGGGGAA,-0.0187
25,ATCTCCGG,0.435
